RORg inh: qHTS for inhibitors of ROR gamma transcriptional activity. 310,000 compounds, 5.4% hits. Potency, µM (doses to about 53.6 µM), without a hit: at the highest dose activity change, negative = inhibition, hits mostly inhibitors. Drosophila S2 Gal4-RORgamma UAS-luciferase reporter, 20 h. Nuclear receptor ROR-gamma (Mus musculus), P51450. AID 2551, 2010; also: nearly all actives have a fitted effect of over 60% in size
Target sequence (P51450 whole entry, looked up, the tested form may be a part): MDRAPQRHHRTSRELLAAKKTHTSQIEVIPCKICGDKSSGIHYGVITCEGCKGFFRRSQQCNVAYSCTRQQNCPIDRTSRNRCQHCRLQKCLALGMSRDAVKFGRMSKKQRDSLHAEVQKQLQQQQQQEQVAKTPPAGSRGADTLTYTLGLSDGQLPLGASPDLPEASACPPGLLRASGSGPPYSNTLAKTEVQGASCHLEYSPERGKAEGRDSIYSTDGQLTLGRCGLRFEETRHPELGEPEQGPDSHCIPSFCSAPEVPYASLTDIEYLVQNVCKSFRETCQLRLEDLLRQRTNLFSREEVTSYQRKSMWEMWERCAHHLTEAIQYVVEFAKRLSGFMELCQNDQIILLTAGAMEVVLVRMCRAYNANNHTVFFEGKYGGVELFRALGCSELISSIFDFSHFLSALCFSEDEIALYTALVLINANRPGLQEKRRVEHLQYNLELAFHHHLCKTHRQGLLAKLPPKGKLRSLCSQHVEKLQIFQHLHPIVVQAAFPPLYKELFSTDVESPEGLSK
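ROR gamma transcriptional activity was tracked as Gal4-UAS luciferase output in stably transfected Drosophila Schneider cells, with compound added 1 hr before 700 uM copper sulfate induction and a 20 hr ambient-temperature incubation.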
DT40 TDP1 CPT: qHTS for Inhibitors of human tyrosyl-DNA phosphodiesterase 1 (TDP1): qHTS in cells in presence of CPT; 420,000 compounds, 12% hits; Potency, µM (top dose mostly 46.2 µM), without a hit: at the highest dose activity change, negative = growth inhibition, usual class: inhibitors; chicken DT40 Tdp1-/-;hTDP1 cells + 20 nM CPT, ATP luminescence, 48 h; also: nearly all actives have a fitted effect of over 55% in size
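Chicken DT40 Tdp1-/- cells stably complemented with human TDP1 were seeded at 400 cells/well in medium containing 20 nM camptothecin, exposed to pin-transferred compounds, and grown at 37 °C for at least 48 hr. Viability was read as ATP luminescence.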
VP16 counter: VP16 counterscreen qHTS for inhibitors of ROR gamma transcriptional activity | Drosophila S2 Gal4-VP16 UAS-luciferase, luminescence, 20 h | AID 2546, 2010 | Potency, µM (series often up to 53.6 µM), without a hit: top-dose activity, negative = inhibition, usual class: inhibitors | 310,000 compounds, 3.5% hits;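 also: Gal4-VP16 expression switched on by copper sulfate through the metallothionein promoter; nearly all actives have a fitted effect of over 50% in size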
TDP1 cell noCPT: qHTS for Inhibitors of human tyrosyl-DNA phosphodiesterase 1 (TDP1): qHTS in cells in absence of CPT; DT40 Tdp1-/- hTDP1 cells, no CPT, ATP luminescence, 48 h; Potency, µM (top dose mostly 46.2 µM), without a hit: top-dose activity change, negative = growth inhibition, usual class: inhibitors; 420,000 compounds, 15% hits; AID 686978, 2013; also: nearly all actives have a fitted effect of over 55% in size
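Luminescent ATP content (CellTiter-Glo) served as the growth readout. Knockout chicken DT40 cells expressing human TDP1 were exposed to compounds without camptothecin for a minimum 48 hr at 37 °C.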
TDP1 block: qHTS Assay for Inhibitors of Tyrosyl-DNA Phosphodiesterase (TDP1); Tyrosyl-DNA phosphodiesterase 1 (Homo sapiens), Q9NUW8; recombinant TDP1, AlphaScreen DNA substrate cleavage; Potency, µM (top dose mostly 130 µM), without a hit: top-dose activity change, negative = inhibition, most hits filed as inhibitors; 350,000 compounds, 0.28% hits; also: nearly all actives have a fitted effect of over 40% in size
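Steps: enzyme plus compound, 15 min RT; add biotin/phosphotyrosine-FITC oligonucleotide (15 nM final), react 5 min; add donor/acceptor beads (10 ug/ml final), 10 min; read AlphaScreen. Tdp1 at 1 nM final.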
* hit, by the source's call; [ ] = remark or other dose. Hits are enriched below; roughly 19% of the tested compounds scored in any of these assays. Calls follow the shape of the dose curve; as a rule, active = well fitted curve in the direction sought with a large enough effect; inconclusive = small, poorly fitted or top-dose-only effect, or another doubt; inactive = no such curve, though single readings can be large; an effect the other way counts as inactive or inconclusive. % is scaled to controls: 0 for no effect and ±100 for the full control effect; potency is read from the fitted curve at half-maximal effect.

Screening CN(C)CCCN(C(=O)c1cc2cc([N+](=O)[O-])ccc2s1)c1nc2cc3c(cc2s1)OCCO3 returned DT40 TDP1 CPT 1.3µM*, TDP1 cell noCPT 2.3µM* and TDP1 block 13%.
`COC(=O)c1ccccc1NC1=C/C(=N\S(=O)(=O)c2cccs2)c2ccccc2C1=O` gave RORg inh 27%, DT40 TDP1 CPT 3.3µM*, VP16 counter inconclusive, TDP1 cell noCPT 5.8µM* and TDP1 block 12%.
O=C(CCc1nc(-c2ccccc2F)no1)NCc1ccco1 was read as RORg inh -5%, DT40 TDP1 CPT -6%, VP16 counter 19%, TDP1 cell noCPT -10% and TDP1 block 7%.
O=C(CN1C(=O)c2ccccc2C1=O)NN1C(=O)c2ccccc2C1=O was read as RORg inh 2%, DT40 TDP1 CPT -2%, VP16 counter -5%, TDP1 cell noCPT -1% and TDP1 block -1%.
`O=C(COc1ccccc1)Nc1nnc(-c2ccc(F)cc2)o1` gave RORg inh inconclusive, DT40 TDP1 CPT -14%, VP16 counter 6.3µM*, TDP1 cell noCPT -1% and TDP1 block 2%.
COc1cc(C(=S)N2CCCC2)cc(Cl)c1OCC(=O)Nc1ccc(C)cc1C was read as RORg inh 7%, DT40 TDP1 CPT 13µM*, VP16 counter -13%, TDP1 cell noCPT inconclusive and TDP1 block 0%.
CCOc1ccc(NC(=O)CCSc2ccc(C)cc2)cc1 was read as RORg inh 18%, DT40 TDP1 CPT inconclusive, VP16 counter -3%, TDP1 cell noCPT 16µM* and TDP1 block 1%.
For O=C(COC(=O)c1ccc([N+](=O)[O-])o1)Nc1ccc(N2CCOCC2)cc1 the results were DT40 TDP1 CPT -26%, TDP1 cell noCPT 27% and TDP1 block 2%.
For CC1NC(=S)N(Cc2ccccc2)C1=O (stereo not given) the results were RORg inh 4%, DT40 TDP1 CPT -1%, VP16 counter -10%, TDP1 cell noCPT -2% and TDP1 block 0%.
`S=C(NCc1ccccc1)NCC1COc2ccccc2O1` (stereo not given) gave RORg inh inconclusive, DT40 TDP1 CPT -12%, VP16 counter inconclusive, TDP1 cell noCPT -1% and TDP1 block 3%.
C[C@H]1CN=C2N(CCNC(=O)CCC3CCCCC3)[C@H](Cc3ccc(O)cc3)CN21 was read as RORg inh -7%, DT40 TDP1 CPT inconclusive, VP16 counter -3%, TDP1 cell noCPT inconclusive and TDP1 block 4%.
`CC(=O)Nc1ccc(OCC(O)Cn2c3ccccc3c3ccccc32)cc1` (stereo not given) gave RORg inh inconclusive, DT40 TDP1 CPT inconclusive, VP16 counter -19%, TDP1 cell noCPT inconclusive and TDP1 block 5%.
For CC(=O)Nc1c(C)ccc2nsnc12 the results were RORg inh inconclusive, DT40 TDP1 CPT 13%, VP16 counter -6%, TDP1 cell noCPT -4% and TDP1 block 4%.
Screening COc1ccc2nc(N(Cc3cccnc3)C(=O)c3ccc4c(c3)OCCO4)sc2c1 returned DT40 TDP1 CPT -29%, TDP1 cell noCPT inconclusive and TDP1 block 3%.
For O=C(Oc1cccc2cccnc12)c1ccc(Br)o1 the results were RORg inh 11µM*, DT40 TDP1 CPT -10%, VP16 counter inconclusive, TDP1 cell noCPT -18% and TDP1 block 6%.
For O=C(NCc1ccc2c(c1)OCO2)c1cccc([N+](=O)[O-])c1 the results were RORg inh 28%, DT40 TDP1 CPT -4%, VP16 counter -3%, TDP1 cell noCPT -8% and TDP1 block 2%.
For O=c1oc2c3c4c(cc2c(C(F)(F)F)c1CCN1CCOCC1)CCCN4CCC3 the results were RORg inh 1%, DT40 TDP1 CPT 16µM*, VP16 counter -2%, TDP1 cell noCPT 16µM* and TDP1 block -8%.
Screening CC1(C)C(=O)NCCN1C(=O)CSc1nccc(-c2ccc(Br)cc2)n1 returned RORg inh -11%, DT40 TDP1 CPT inconclusive, VP16 counter -9%, TDP1 cell noCPT 16µM* and TDP1 block 2%.
`COc1ccc(N(CC(=O)N2CCCCC2)S(=O)(=O)c2c(C)nn(C)c2C)cc1` gave RORg inh 28%, DT40 TDP1 CPT -26%, VP16 counter 2%, TDP1 cell noCPT -4% and TDP1 block 2%.
CCCOc1ccc2c(C)c(CC(=O)OC)c(=O)oc2c1 was read as RORg inh 26%, DT40 TDP1 CPT inconclusive, VP16 counter 5%, TDP1 cell noCPT 10µM* and TDP1 block 11%.
Cc1cccc(C(=O)NC2CCCc3ccccc32)c1 (stereo not given) was read as RORg inh 13%, VP16 counter -6% and TDP1 block 6%.
`Cc1ccccc1NC(=O)Cc1nnc(SCc2ccc(Cl)c(Cl)c2)n1C` gave RORg inh 10%, DT40 TDP1 CPT inconclusive, VP16 counter 4%, TDP1 cell noCPT -18% and TDP1 block 3%.
`COC(=O)C[C@H]1c2cc(C(F)(F)F)ccc2S(=O)(=O)N1C1CCCC1` gave DT40 TDP1 CPT 23µM* and TDP1 cell noCPT inconclusive.
O=C(NC1CCCCCC1)c1cccnc1Sc1ccccc1 was read as RORg inh 19%, DT40 TDP1 CPT -9%, VP16 counter -13%, TDP1 cell noCPT inconclusive and TDP1 block 8%.
Cc1cc(N2C(=O)C3C4c5ccccc5C(c5ccccc54)C3C2=O)no1 (stereo not given) was read as RORg inh 6%, DT40 TDP1 CPT 12µM*, VP16 counter -2%, TDP1 cell noCPT 10µM* and TDP1 block -4%.
Screening COc1ccc(CNC(=O)c2nc(S(=O)(=O)Cc3ccccc3)ncc2Cl)cc1 returned RORg inh 5.6µM*, DT40 TDP1 CPT 1.3µM*, VP16 counter 3.5µM*, TDP1 cell noCPT 1.3µM* and TDP1 block 6%.
`C=CCN1CCS(=O)(=O)N(Cc2ccccc2)[C@@H](C(C)C)C1=O` gave DT40 TDP1 CPT -2%, TDP1 cell noCPT -8% and TDP1 block 0%[56.1 µM].
